# The entries come from a sample that favours the strongest signals as a whole.
# B1: NK2 (Sus scrofa) (peptide)
# chain: KILRGVCKKIMRTFLRRISKDILTGKK
# Experiments:
# Experiment in all cases: glycan array binding signal (z-score within array); higher = stronger binding
# Conditions in all cases: glycan notation: IUPAC condensed, linker removed
# [1] = biological target: Fuc(a1-2)Gal(b1-3)GalNAc(b1-3)Gal
# Procedure, shortened: (§1)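 Columns mapping to the same glycan were averaged after glycan names were converted to IUPAC-condensed notation. The data come from 3228 arrays in the Consortium for Functional Glycomics database, limited to those with an available protein sequence. Binding is reported as a within-array Z-score averaged across arrays of one protein sequence and across linkers.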
# [2] = biological target: Fuc(a1-2)Gal(b1-3)[Fuc(a1-4)]GlcNAc
# Procedure, shortened: as §1
# [3] = biological target: Fuc(a1-2)Gal6S(b1-3)GlcNAc6S
# Procedure, shortened: as §1
# [4] = biological target: Fuc(a1-2)Gal6S(b1-4)Glc6S
# Procedure, shortened: as §1
# [5] = biological target: Fuc(a1-2)[Gal(a1-3)]Gal(b1-3)GlcNAc(b1-2)Man(a1-3)[Fuc(a1-2)[Gal(a1-3)]Gal(b1-3)GlcNAc(b1-2)Man(a1-6)]Man(b1-4)GlcNAc(b1-4)[Fuc(a1-6)]GlcNAc
# Procedure, shortened: as §1
# [6] = biological target: Fuc(a1-2)[Gal(a1-3)]Gal(b1-4)GlcNAc(b1-6)GalNAc
# Procedure, shortened: as §1
# [7] = biological target: Fuc(a1-2)[GalNAc(a1-3)]Gal(b1-4)GlcNAc(b1-6)GalNAc
# Procedure, shortened: as §1
# [8] = biological target: Fuc(a1-2)[GalNAc(b1-3)]Gal
# Procedure, shortened: as §1
# [9] = biological target: Fuc(a1-3)[Gal3S(b1-4)]GlcNAc
# Procedure, shortened: as §1
# [10] = biological target: Fuc(a1-3)[Gal3S(b1-4)]GlcNAc6S
# Procedure, shortened: as §1
# [11] = biological target: Fuc(a1-3)[GalNAc(b1-4)]GlcNAc
# Procedure, shortened: as §1
# [12] = biological target: Gal(a1-3)Fuc(a1-2)Gal(b1-4)GlcNAc(b1-3)[Gal(a1-3)Fuc(a1-2)Gal(b1-4)GlcNAc(b1-6)]GalNAc
# Procedure, shortened: as §1
# [13] = biological target: Gal(a1-3)Gal(b1-4)GlcNAc(b1-3)GalNAc
# Procedure, shortened: as §1
# [14] = biological target: Gal(a1-4)Gal(b1-4)GlcNAc(b1-3)Gal(b1-4)Glc
# Procedure, shortened: as §1
# [15] = biological target: Gal(b1-3)GlcNAc(b1-3)GalNAc
# Procedure, shortened: as §1
# [16] = biological target: Gal(b1-3)[Fuc(a1-4)]GlcNAc(b1-2)Man(a1-3)[Gal(b1-3)[Fuc(a1-4)]GlcNAc(b1-2)Man(a1-6)]Man(b1-4)GlcNAc(b1-4)[Fuc(a1-6)]GlcNAc
# Procedure, shortened: as §1
# [17] = biological target: Gal(b1-4)GlcNAc(b1-3)Gal(b1-4)GlcNAc(b1-3)Gal(b1-4)GlcNAc(b1-2)Man(a1-3)[Gal(b1-4)GlcNAc(b1-3)Gal(b1-4)GlcNAc(b1-3)Gal(b1-4)GlcNAc(b1-2)Man(a1-6)]Man(b1-4)GlcNAc(b1-4)[Fuc(a1-6)]GlcNAc
# Procedure, shortened: as §1
# [18] = biological target: Gal(b1-4)GlcNAc(b1-3)Gal(b1-4)GlcNAc(b1-6)[Gal(b1-3)]GalNAc
# Procedure, shortened: as §1
# Gal3S(b1-4)Glc6S = biological target: Gal3S(b1-4)Glc6S
# Procedure, shortened: as §1
# Gal3S(b1-4)GlcNAc6S = biological target: Gal3S(b1-4)GlcNAc6S
# Procedure, shortened: as §1
# Gal3S4S(b1-4)GlcNAc = biological target: Gal3S4S(b1-4)GlcNAc
# Procedure, shortened: as §1
# Gal3S6S(b1-4)GlcNAc = biological target: Gal3S6S(b1-4)GlcNAc
# Procedure, shortened: as §1
# Gal3S6S(b1-4)GlcNAc6S = biological target: Gal3S6S(b1-4)GlcNAc6S
# Procedure, shortened: as §1
# Gal4S6S(b1-4)GlcNAc = biological target: Gal4S6S(b1-4)GlcNAc
# Procedure, shortened: as §1
# Gal6S(b1-3)GlcNAc6S = biological target: Gal6S(b1-3)GlcNAc6S
# Procedure, shortened: as §1
# Gal6S(b1-4)GlcNAc6S = biological target: Gal6S(b1-4)GlcNAc6S
# Procedure, shortened: as §1
# [19] = biological target: GalNAc(a1-3)GalNAc(b1-3)Gal(a1-4)Gal(b1-4)Glc
# Procedure, shortened: as §1
# [20] = biological target: GalNAc(b1-3)Gal(a1-6)Gal(b1-4)Glc
# Procedure, shortened: as §1
# GalNAc(b1-4)GlcNAc = biological target: GalNAc(b1-4)GlcNAc
# Procedure, shortened: as §1
# [21] = biological target: Glc(a1-4)Glc(a1-4)Glc(a1-4)Glc
# Procedure, shortened: as §1
# [22] = biological target: GlcNAc(a1-6)Gal(b1-4)GlcNAc
# Procedure, shortened: as §1
# [23] = biological target: GlcNAc(b1-2)Gal(b1-3)GalNAc
# Procedure, shortened: as §1
# [24] = biological target: GlcNAc(b1-2)Man(a1-3)[GlcNAc(b1-4)][GlcNAc(b1-2)Man(a1-6)]Man(b1-4)GlcNAc(b1-4)[Fuc(a1-6)]GlcNAc
# Procedure, shortened: as §1
# [25] = biological target: GlcNAc(b1-3)Gal(b1-4)GlcNAc(b1-6)[GlcNAc(b1-3)Gal(b1-3)]GalNAc
# Procedure, shortened: as §1
# [26] = biological target: GlcNAc(b1-4)Gal(b1-4)GlcNAc
# Procedure, shortened: as §1
# [27] = biological target: GlcNAc(b1-4)GlcNAc(b1-4)GlcNAc(b1-4)GlcNAc(b1-4)GlcNAc
# Procedure, shortened: as §1
# [28] = biological target: GlcNAc6S(b1-3)Gal(b1-4)GlcNAc
# Procedure, shortened: as §1
# Kdn(a2-3)Gal(b1-4)Glc = biological target: Kdn(a2-3)Gal(b1-4)Glc
# Procedure, shortened: as §1
# [29] = biological target: Neu5Ac(a2-3)Gal(b1-4)GlcNAc(b1-2)Man(a1-3)[GlcNAc(b1-2)Man(b1-4)GlcNAc(b1-2)Man(a1-6)]Man(b1-4)GlcNAc(b1-4)GlcNAc
# Procedure, shortened: as §1
# [30] = biological target: Neu5Ac(a2-3)Gal(b1-4)GlcNAc(b1-3)Gal(b1-4)GlcNAc(b1-3)GalNAc
# Procedure, shortened: as §1
# [31] = biological target: Neu5Ac(a2-3)Gal(b1-4)GlcNAc(b1-6)GalNAc
# Procedure, shortened: as §1
# [32] = biological target: Neu5Ac(a2-3)Gal(b1-4)[Fuc(a1-3)]GlcNAc(b1-3)Gal
# Procedure, shortened: as §1
# [33] = biological target: Neu5Ac(a2-3)[Neu5Ac(a2-6)]GalNAc
# Procedure, shortened: as §1
# Neu5Ac(a2-6)Gal = biological target: Neu5Ac(a2-6)Gal
# Procedure, shortened: as §1
# [34] = biological target: Neu5Ac(a2-6)Gal(b1-4)GlcNAc(b1-2)Man(a1-6)[GlcNAc(b1-2)Man(a1-3)]Man(b1-4)GlcNAc(b1-4)GlcNAc
# Procedure, shortened: as §1
# [35] = biological target: Neu5Ac(a2-6)Gal(b1-4)GlcNAc(b1-2)Man(a1-6)[Man(a1-3)]Man(b1-4)GlcNAc(b1-4)GlcNAc
# Procedure, shortened: as §1
# [36] = biological target: Neu5Ac(a2-6)Gal(b1-4)GlcNAc(b1-3)Gal(b1-4)GlcNAc(b1-3)[Neu5Ac(a2-6)Gal(b1-4)GlcNAc(b1-3)Gal(b1-4)GlcNAc(b1-6)]GalNAc
# Procedure, shortened: as §1
# [37] = biological target: Neu5Ac(a2-6)Gal(b1-4)GlcNAc(b1-6)[Gal(b1-3)GlcNAc(b1-3)]Gal(b1-4)Glc
# Procedure, shortened: as §1
# [38] = biological target: Neu5Ac(a2-6)Gal(b1-4)GlcNAc(b1-6)[Gal(b1-3)]GalNAc
# Procedure, shortened: as §1
# [39] = biological target: Neu5Ac(a2-6)GlcNAc(b1-4)GlcNAc
# Procedure, shortened: as §1
# [40] = biological target: Neu5Ac(a2-8)Neu5Ac(a2-3)Gal(b1-4)Glc
# Procedure, shortened: as §1
# [41] = biological target: Neu5Gc(a2-3)Gal(b1-3)GlcNAc
# Procedure, shortened: as §1
binder,measurement,setting,value
B1,glycan array binding signal (z-score),[1],0.02
same,glycan array binding signal (z-score),[2],-0.178
same,glycan array binding signal (z-score),[3],2.03
same,glycan array binding signal (z-score),[4],2.24
same,glycan array binding signal (z-score),[5],0.527
same,glycan array binding signal (z-score),[6],0.282
same,glycan array binding signal (z-score),[7],-1.05
same,glycan array binding signal (z-score),[8],-0.991
same,glycan array binding signal (z-score),[9],0.36
same,glycan array binding signal (z-score),[10],1.58
same,glycan array binding signal (z-score),[11],0.101
same,glycan array binding signal (z-score),[12],-0.533
same,glycan array binding signal (z-score),[13],0.826
same,glycan array binding signal (z-score),[14],0.785
same,glycan array binding signal (z-score),[15],-0.33
same,glycan array binding signal (z-score),[16],-0.004
same,glycan array binding signal (z-score),[17],0.462
same,glycan array binding signal (z-score),[18],2.04
same,glycan array binding signal (z-score),Gal3S(b1-4)Glc6S,1.67
same,glycan array binding signal (z-score),Gal3S(b1-4)GlcNAc6S,4.29
same,glycan array binding signal (z-score),Gal3S4S(b1-4)GlcNAc,2.81
same,glycan array binding signal (z-score),Gal3S6S(b1-4)GlcNAc,2.92
same,glycan array binding signal (z-score),Gal3S6S(b1-4)GlcNAc6S,3.98
same,glycan array binding signal (z-score),Gal4S6S(b1-4)GlcNAc,2.26
same,glycan array binding signal (z-score),Gal6S(b1-3)GlcNAc6S,3.16
same,glycan array binding signal (z-score),Gal6S(b1-4)GlcNAc6S,2.85
same,glycan array binding signal (z-score),[19],-0.58
same,glycan array binding signal (z-score),[20],-0.616
same,glycan array binding signal (z-score),GalNAc(b1-4)GlcNAc,-0.865
same,glycan array binding signal (z-score),[21],0.05
same,glycan array binding signal (z-score),[22],-1.07
same,glycan array binding signal (z-score),[23],-0.471
same,glycan array binding signal (z-score),[24],-1.11
same,glycan array binding signal (z-score),[25],0.144
same,glycan array binding signal (z-score),[26],0.592
same,glycan array binding signal (z-score),[27],0.06
same,glycan array binding signal (z-score),[28],-0.015
same,glycan array binding signal (z-score),Kdn(a2-3)Gal(b1-4)Glc,0.105
same,glycan array binding signal (z-score),[29],-0.411
same,glycan array binding signal (z-score),[30],2.37
same,glycan array binding signal (z-score),[31],1.14
same,glycan array binding signal (z-score),[32],-0.39
same,glycan array binding signal (z-score),[33],0.24
same,glycan array binding signal (z-score),Neu5Ac(a2-6)Gal,-0.071
same,glycan array binding signal (z-score),[34],0.794
same,glycan array binding signal (z-score),[35],-0.656
same,glycan array binding signal (z-score),[36],0.794
same,glycan array binding signal (z-score),[37],-0.41
same,glycan array binding signal (z-score),[38],-1.1
same,glycan array binding signal (z-score),[39],-0.816
same,glycan array binding signal (z-score),[40],-0.889
same,glycan array binding signal (z-score),[41],-0.108

# — the supplement of paper PMC8728848
